Measured values as given in PubChem BioAssay (Tox21).
Records with an inconclusive call do not appear. Calls of active or inactive are those of the source. Unless noted, calls follow the shape of the full dose curve.

Legend:
[1] = Nuclear factor erythroid 2-related factor 2/antioxidant responsive element (Nrf2/ARE) small molecule agonists: qHTS cell viability counter screen in human keratinocytes (AID 1919968; active = well fitted curve in the direction sought with a large enough effect in the repeat runs; an effect the other way counts as inactive or inconclusive; also: nearly all actives have a fitted effect of over 55% in size; also: potency is read from the fitted curve at half-maximal effect)
In short: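 Parallel cytotoxicity read: KeratinoSens HaCaT cells, compound treatment 23 h, viability by CellTiter-Fluor fluorescence 1 h post-reagent.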

[2] = Nuclear factor erythroid 2-related factor 2/antioxidant responsive element (Nrf2/ARE) small molecule agonists: luciferase reporter gene qHTS assay in human keratinocytes (AID 1919969); also: nearly all actives have a fitted effect of over 35% in size; also: potency is read from the fitted curve at half-maximal effect
[3] = target: Gonadotropin-releasing hormone receptor (Homo sapiens) (UniProt P30968); test: Human gonadotropin-releasing hormone receptor (GnRHR) small molecule agonists, calcium flux assay in GnRHR-HEK293 cells (AID 1920063); also: nearly all actives have a fitted effect of over 35% in size
In short: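 Calcium flux, agonist mode, human GnRHR stably integrated in HEK293; dye 1 h at 37 C before compound; Ex/Em=480/540 kinetic read, 3 min; 15 concentrations, triplicate.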

[4] = target: KiSS-1 receptor (Homo sapiens) (UniProt Q969F8); test: Human kisspeptin (KISS1R) small molecule agonists, calcium flux assay in KISS1R-HEK293 cells (AID 1920064; active = well fitted curve in the direction sought with a large enough effect in the repeat runs; an effect the other way counts as inactive or inconclusive)
In short: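 Triplicate 15-concentration series were applied to dye-loaded human KISS1R HEK293 cells, and agonist-evoked calcium fluorescence was captured for 3 min.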

[5] = G protein-coupled receptor (GPCR) small molecule agonists, calcium flux assay: HEK293 wild type cell line counter screen (AID 1920065)
In short: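 Non-specific calcium responders were flagged by adding DMSO-dissolved compounds to dye-loaded cells and reading 480/540 nm fluorescence each second for 3 min; ATP served as positive control.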

[6] = p53 small molecule agonists, cell-based qHTS assay with human liver microsomes: qHTS cell viability counter screen (AID 1963579); also: nearly all actives have a fitted effect of over 45% in size
In short: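 Cytotoxicity counter screen: p53RE-bla, 4,000 cells/well; 5 h settle, 37 C/5% CO2; cpd + HLM 0.5 mg/mL + NADPH 0.5 mg/mL (final); 16 h, 37 C; CellTiter-Glo, 30 min RT, luminescence.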

[7] = p53 small molecule agonists, cell-based qHTS assay with rat liver microsomes: qHTS cell viability counter screen (AID 1963580); also: nearly all actives have a fitted effect of over 45% in size
In short: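 After the beta-lactamase ratio was read, CellTiter-Glo was added to the same wells and luminescence measured at 30 min; cells had been treated 16 h at 37 C with compounds, rat liver microsomes and NADPH (0.5 mg/mL final each).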

[8] = target: 5-hydroxytryptamine receptor 2A (Homo sapiens) (UniProt P28223); test: 5-hydroxytryptamine receptor 2A (HTR2A) small molecule antagonists, cell-based qHTS assay (AID 1963586); also: nearly all actives have a fitted effect of over 45% in size
In short: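 CHO cells stably expressing human HTR2A were plated for 18 h at 37 C, then loaded with calcium dye for 1 h. Compounds were preincubated 5 min at room temperature before DOI (4 nM solution) was added. Kinetic fluorescence was read for 3 min.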

[9] = target: Muscarinic acetylcholine receptor M1 (Homo sapiens) (UniProt P11229); test: Cholinergic receptor muscarinic 1 (CHRM1) small molecule agonists, cell-based qHTS assay (AID 1963589); also: nearly all actives have a fitted effect of over 35% in size
In short: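 qHTS, 15-point titration, 3 independent runs: compounds pin-transferred onto dye-loaded CHRM1-CHO cells (human M1), calcium fluorescence followed every second to detect agonism.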

[10] = cAMP Responsive Elements (CRE) small molecule agonists, cell-based qHTS assay (AID 1963590)
In short: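 Quantitative HTS for CRE agonists: HEK 293T CRE-bla cells, overnight plating, 3 h compound incubation at 37 C/5% CO2, then 2 h room-temperature LiveBLAzer B/G FRET substrate loading.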

[11] = target: Beta-2 adrenergic receptor (Homo sapiens) (UniProt P07550); test: Adrenergic beta2 receptor (ADRB2) small molecule antagonists, cell-based qHTS assay (AID 1963592); also: nearly all actives have a fitted effect of over 50% in size; also: potency is read from the fitted curve at half-maximal effect
In short: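 Assay format: CHO-ADRB2 cells, 18-20hr seeding at 37C/5% CO2, then compound plus 1nM isoproterenol agonist mix for 0.5hr RT. Homogeneous time-resolved fluorescence cAMP detection after 1hr, expressed as 665/615 nm ratio.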

[12] = target: D(2) dopamine receptor (Homo sapiens) (UniProt P14416); test: Dopamine D2 receptor (DRD2) small molecule agonists, cell-based qHTS assay (AID 1963594); also: nearly all actives have a fitted effect of over 35% in size
In short: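 HEK293 cells stably expressing human DRD2, pre-treated with PDE inhibitor Ro20-1724 (0.1 mM final) and compound 10 min at room temperature, then stimulated with NKH477 (200nM […]) for 30 min. cAMP read by HTRF (665/620 nm).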

[13] = target: D(2) dopamine receptor (Homo sapiens) (UniProt P14416); test: Dopamine D2 receptor (DRD2) small molecule antagonists, cell-based qHTS assay (AID 1963595; active = well fitted inhibition curve with a large enough effect in the signal ratio in the repeat runs, with a control signal flat; the % refers to the signal ratio)
In short: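 HEK293 cells stably expressing DRD2, preincubated with 0.1 mM Ro20-1724 and compounds 10 min, were stimulated with 200 nM NKH477 plus 12 nM quinpirole for 30 min at room temperature; cAMP measured by HTRF (665/620 nm).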

[14] = target: Muscarinic acetylcholine receptor M1 (Homo sapiens) (UniProt P11229); test: Cholinergic receptor muscarinic 1 (CHRM1) small molecule antagonists, cell-based qHTS assay (AID 1963588); also: nearly all actives have a fitted effect of over 40% in size
In short: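 Compounds were tested at 15 concentrations in three independent runs. Dye-loaded CHRM1-CHO cells were exposed 5 min at room temperature before stimulation by acetylcholine added at 50nM. Intracellular calcium was read kinetically on FDSS for 3 min.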

[15] = cAMP Responsive Elements (CRE) small molecule antagonists, cell-based qHTS assay (AID 1963591; active = well fitted inhibition curve with a large enough effect in the signal ratio in the repeat runs, not every such curve was filed as active; the % refers to the signal ratio)
In short: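 Fluorescence intensity from cleaved LiveBLAzer B/G substrate (2 h, room temperature) quantified CRE-bla activity in HEK 293T cells exposed 3 h to compound with 0.25 uM final NKH477.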

[16] = p53 small molecule agonists, cell-based qHTS assay: qHTS cell viability counter screen (AID 1963581); also: nearly all actives have a fitted effect of over 45% in size
In short: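 Multiplexed with the reporter read, a CellTiter-Glo step (30 min, room temperature) gauges ATP-based viability of HCT-116 p53RE-bla cells after 16 h compound incubation at 37 C.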

[17] = target: 5-hydroxytryptamine receptor 2A (Homo sapiens) (UniProt P28223); test: 5-hydroxytryptamine receptor 2A (HTR2A) small molecule agonists, cell-based qHTS assay (AID 1963587); also: nearly all actives have a fitted effect of over 30% in size
In short: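 CHO cells stably expressing human HTR2A, plated 18 h, loaded with calcium dye 1 h at 37 C. Agonist mode: compounds added and intracellular calcium fluorescence recorded kinetically for 2 min at 1 sec intervals.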

[18] = p53 small molecule agonists, cell-based qHTS assay (AID 1963582; active = well fitted activation curve with a large enough effect in the signal ratio in the repeat runs, not every such curve was filed as active; the % refers to the signal ratio)
In short: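 Beta-lactamase reporter cells (p53RE-bla) treated with compounds for 16 h at 37 C; FRET substrate, 2 h, room temperature; fluorescence intensity.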

Measured: Potency

Sequence of Beta-2 adrenergic receptor (Homo sapiens) (P07550 whole entry, looked up): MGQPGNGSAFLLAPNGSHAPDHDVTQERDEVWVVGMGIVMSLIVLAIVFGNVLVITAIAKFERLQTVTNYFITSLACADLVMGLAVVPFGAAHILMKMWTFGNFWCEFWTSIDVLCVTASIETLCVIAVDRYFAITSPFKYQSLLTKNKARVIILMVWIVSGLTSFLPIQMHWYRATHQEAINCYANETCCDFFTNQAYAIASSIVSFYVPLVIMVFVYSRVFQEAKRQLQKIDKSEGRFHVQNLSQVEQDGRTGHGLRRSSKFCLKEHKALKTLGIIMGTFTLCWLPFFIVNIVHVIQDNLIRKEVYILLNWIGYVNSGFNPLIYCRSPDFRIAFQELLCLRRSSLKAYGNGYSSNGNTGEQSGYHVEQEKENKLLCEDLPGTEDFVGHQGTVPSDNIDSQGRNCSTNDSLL
Sequence of D(2) dopamine receptor (Homo sapiens) (P14416 whole entry, looked up): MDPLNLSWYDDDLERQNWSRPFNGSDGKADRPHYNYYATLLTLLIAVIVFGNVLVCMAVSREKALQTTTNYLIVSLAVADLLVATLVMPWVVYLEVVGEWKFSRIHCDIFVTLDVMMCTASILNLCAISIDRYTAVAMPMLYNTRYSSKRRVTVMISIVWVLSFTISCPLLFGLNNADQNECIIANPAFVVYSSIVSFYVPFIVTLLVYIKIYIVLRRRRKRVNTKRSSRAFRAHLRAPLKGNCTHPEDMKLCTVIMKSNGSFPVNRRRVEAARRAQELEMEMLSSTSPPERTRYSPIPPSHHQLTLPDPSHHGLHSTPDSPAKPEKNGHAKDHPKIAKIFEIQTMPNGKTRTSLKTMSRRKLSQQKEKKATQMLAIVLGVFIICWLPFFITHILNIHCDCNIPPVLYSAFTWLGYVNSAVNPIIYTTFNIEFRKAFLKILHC
Sequence of Gonadotropin-releasing hormone receptor (Homo sapiens) (P30968 whole entry, looked up): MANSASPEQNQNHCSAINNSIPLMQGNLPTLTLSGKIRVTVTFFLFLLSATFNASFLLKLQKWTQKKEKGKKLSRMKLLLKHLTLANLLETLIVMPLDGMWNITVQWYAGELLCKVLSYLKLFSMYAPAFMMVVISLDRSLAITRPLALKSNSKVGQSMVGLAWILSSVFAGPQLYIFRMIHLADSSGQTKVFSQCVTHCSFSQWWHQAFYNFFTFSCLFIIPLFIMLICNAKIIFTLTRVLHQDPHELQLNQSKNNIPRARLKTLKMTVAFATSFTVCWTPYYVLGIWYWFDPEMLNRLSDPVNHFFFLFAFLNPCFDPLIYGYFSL
Sequence of KiSS-1 receptor (Homo sapiens) (Q969F8 whole entry, looked up): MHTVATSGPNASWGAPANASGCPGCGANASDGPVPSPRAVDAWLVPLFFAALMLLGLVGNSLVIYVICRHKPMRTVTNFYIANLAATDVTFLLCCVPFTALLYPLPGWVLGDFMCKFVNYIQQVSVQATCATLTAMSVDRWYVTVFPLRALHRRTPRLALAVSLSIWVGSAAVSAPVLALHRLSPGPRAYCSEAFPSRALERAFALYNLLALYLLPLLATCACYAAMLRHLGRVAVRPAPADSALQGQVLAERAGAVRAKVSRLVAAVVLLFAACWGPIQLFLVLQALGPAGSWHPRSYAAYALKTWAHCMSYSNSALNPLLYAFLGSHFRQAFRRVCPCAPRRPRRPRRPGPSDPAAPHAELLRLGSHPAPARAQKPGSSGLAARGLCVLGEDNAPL
Sequence of 5-hydroxytryptamine receptor 2A (Homo sapiens) (P28223 whole entry, looked up): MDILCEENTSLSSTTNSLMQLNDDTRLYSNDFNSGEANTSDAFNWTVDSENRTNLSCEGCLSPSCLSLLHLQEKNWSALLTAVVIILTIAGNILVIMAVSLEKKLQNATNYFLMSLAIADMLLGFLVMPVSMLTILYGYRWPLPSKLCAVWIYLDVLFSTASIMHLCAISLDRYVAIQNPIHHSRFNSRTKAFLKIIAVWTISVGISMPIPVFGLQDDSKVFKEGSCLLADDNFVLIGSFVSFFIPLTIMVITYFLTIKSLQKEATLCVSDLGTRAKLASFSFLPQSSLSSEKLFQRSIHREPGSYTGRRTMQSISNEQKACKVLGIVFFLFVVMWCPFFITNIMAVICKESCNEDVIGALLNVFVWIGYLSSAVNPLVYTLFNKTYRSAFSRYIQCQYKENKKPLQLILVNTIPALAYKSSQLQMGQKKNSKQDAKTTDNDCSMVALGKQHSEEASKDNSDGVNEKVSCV
Sequence of Muscarinic acetylcholine receptor M1 (Homo sapiens) (P11229 whole entry, looked up): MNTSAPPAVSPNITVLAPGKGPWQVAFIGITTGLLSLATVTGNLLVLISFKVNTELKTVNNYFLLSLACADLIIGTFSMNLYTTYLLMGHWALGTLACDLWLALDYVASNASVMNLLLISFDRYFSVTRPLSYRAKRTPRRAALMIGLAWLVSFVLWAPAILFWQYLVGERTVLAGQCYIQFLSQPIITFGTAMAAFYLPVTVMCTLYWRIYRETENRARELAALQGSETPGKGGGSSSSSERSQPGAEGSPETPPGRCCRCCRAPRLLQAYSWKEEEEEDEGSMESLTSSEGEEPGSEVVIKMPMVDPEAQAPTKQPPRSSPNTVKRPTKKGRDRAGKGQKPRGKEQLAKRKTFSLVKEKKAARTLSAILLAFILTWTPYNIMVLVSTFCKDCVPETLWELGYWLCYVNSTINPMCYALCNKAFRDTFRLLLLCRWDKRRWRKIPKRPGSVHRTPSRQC

CNC(=O)CSP(=O)(OC)OC
not listed: [14] | [15] | [16] | [17] | [18]
inactive: all other assays above

COc1ccc(OC)c(CC(C)N)c1 (stereo unspecified)
active: [11] 65.6 µM
not listed: [8] | [16] | [17] | [18]
inactive: all other assays above

CCCCc1ccccc1
not listed: [6] | [13] | [18]
inactive: all other assays above

CCC1CCC(=O)O1 (stereo unspecified)
not listed: [10] | [16] | [18]
inactive: all other assays above

COP(=S)(Oc1cc(Cl)c(Br)cc1Cl)c1ccccc1 (stereo unspecified)
active: [2] 48.6 µM
not listed: [7] | [10] | [18]
inactive: all other assays above

CCOP(=O)(O)C(N)=O
not listed: [6] | [18]
inactive: all other assays above

CCOC(=O)c1cn2nc(OP(=S)(OCC)OCC)cc2nc1C
not listed: [8] | [10] | [14] | [15] | [16]
inactive: all other assays above

O=[N+]([O-])c1ccc(F)c([N+](=O)[O-])c1
active: [1] 27.6 µM
inactive: [2] | [3] | [4] | [5] | [7] | [16] | [8] | [17] | [14]

CCN[C@@H](C)Cc1cccc(C(F)(F)F)c1
inactive: [1] | [2] | [3] | [4] | [5] | [6] | [7] | [10] | [15] | [13]

OCCBr
not listed: [14] | [16] | [18]
inactive: all other assays above

CC(=O)NC1CCSC1=O (stereo unspecified)
not listed: [6] | [12] | [18]
inactive: all other assays above

O=C(Cc1ccccc1)OCc1ccccc1
not listed: [7] | [8] | [16] | [18]
inactive: all other assays above

Nc1ccc([N+](=O)[O-])cc1[N+](=O)[O-]
not listed: [7] | [8] | [12] | [18]
inactive: all other assays above

CNC(=O)Oc1ccccc1C(C)C
not listed: [8] | [9] | [10] | [16]
inactive: all other assays above

CC1CN1P(=O)(N1CC1C)N1CC1C (stereo unspecified)
not listed: [16] | [17] | [18]
inactive: all other assays above

CCOC(=O)NC(O)C(Cl)(Cl)Cl (stereo unspecified)
not listed: [16] | [18]
inactive: all other assays above

CC(C)(C)c1ccc(CCOc2ncnc3ccccc23)cc1
not listed: [16] | [18]
inactive: all other assays above

C[N+]1(CCC(C(N)=O)(c2ccccc2)c2ccccc2)CCCCC1
not listed: [7] | [18]
inactive: all other assays above
